Measurements taken from PubChem BioAssay (NCATS).
The list shows a part of the results. Results filed as inconclusive are left out. The source made the active and inactive calls. Calls follow the shape of the dose curve; as a rule, active = well fitted inhibition curve with a large enough effect; inconclusive = small, poorly fitted or top-dose-only effect, or another doubt; inactive = no such curve, though single readings can be large or run the other way.

biological target: DNA polymerase eta (Homo sapiens) (UniProt Q9Y253); experiment: qHTS for Inhibitors of Polymerase Eta: Confirmatory Assay for Cherry-picked Compounds (AID 720502); details: Pol eta primer extension, TAMRA/BHQ fluorescence, 10 min
Excerpt: The Y-family of DNA polymerases, such as the Polymerase Eta (Pol eta), are specifically involved in DNA repair. Pol eta copies undamaged DNA with a lower fidelity than other DNA-directed polymerases. However, it accurately replicates UV-damaged DNA. When thymine dimers are present, this polymerase inserts the complementary nucleotides in the newly synthesized DNA, thereby bypassing the lesion and suppressing the mutagenic effect of UV-induced DNA damage. […] Thus, while Pol eta's (and most likely iota's) normal function is to protect humans against the deleterious consequences of DNA damage, under certain conditions they can have deleterious effects on human health. As a consequence, small molecule inhibitors of Pol eta (identified from a high throughput replication assay) have potential therapeutic applications. A 1536-well format, fluorescence based, high-throughput screen (AID 588591) is developed in collaboration with the National Institute of Child Health & Human Development (NICHD) to screen for inhibitors of the Pol eta enzyme. This screen is used to validate the activity of the selected compounds from the primary assay against the human Pol eta. Inhibition is the desired outcome for this assay. NIH Chemical Genomics Center [NCGC] NIH Molecular Libraries Probe Centers Network [MLPCN] MLPCN Grant: MH090825 Assay Submitter (PI): Roger Woodgate, NICHD
Three microliters of reagents (buffer in column 3 and 4 as negative control while 10 nM Pol eta in columns 1, 2, and 5-48) were dispensed into a 1536-well black solid-bottom plate. Compounds (23 nL) were transferred via Kalypsys pin tool equipped with 1536-pin array. The plates were then incubated for 15 min at room temperature, and 1 uL of substrate was added to start the reaction for a final concentration of 50 nM. The substrate was made by the annealing of unlabeled oligodeoxynucleotide primer (59-[…]-39) and TAMRA-labeled reporter strand (59-[…]-6-TAMRA-39) to oligodeoxynucleotide template labeled with BHQ-2 (59-BHQ-2-[…]-39) described in detail at the Yamanaka et.al. (PLOS, 2012) reference paper. The assay plates were initially read after 0 min and again after 10 min of kinetic reaction using the PerkinElmer Viewlux reader equipped with 525 nm excitation and 598 nm emission filters.
Potency is read from the fitted curve at half-maximal effect.

Chain of DNA polymerase eta (Homo sapiens) (Q9Y253 whole entry, looked up): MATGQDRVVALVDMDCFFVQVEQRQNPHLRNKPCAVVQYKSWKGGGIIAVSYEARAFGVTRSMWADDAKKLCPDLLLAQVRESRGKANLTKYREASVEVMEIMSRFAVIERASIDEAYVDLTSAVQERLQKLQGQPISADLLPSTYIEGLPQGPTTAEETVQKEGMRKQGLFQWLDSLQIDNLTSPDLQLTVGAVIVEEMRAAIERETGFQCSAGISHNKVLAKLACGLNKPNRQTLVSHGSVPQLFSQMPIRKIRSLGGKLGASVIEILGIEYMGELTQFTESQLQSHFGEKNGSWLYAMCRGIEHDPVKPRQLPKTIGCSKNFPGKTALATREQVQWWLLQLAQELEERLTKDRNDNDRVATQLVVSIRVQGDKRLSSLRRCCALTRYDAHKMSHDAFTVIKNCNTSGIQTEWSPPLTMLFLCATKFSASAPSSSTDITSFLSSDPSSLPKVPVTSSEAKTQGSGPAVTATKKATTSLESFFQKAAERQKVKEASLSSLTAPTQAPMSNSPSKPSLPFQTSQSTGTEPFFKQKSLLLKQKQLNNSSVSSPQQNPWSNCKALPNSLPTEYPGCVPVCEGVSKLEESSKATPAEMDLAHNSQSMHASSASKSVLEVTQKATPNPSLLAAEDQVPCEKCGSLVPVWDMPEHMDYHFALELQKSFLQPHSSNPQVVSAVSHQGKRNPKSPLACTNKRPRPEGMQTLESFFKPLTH

Potency, active:
Cc1cc(C(=O)N/N=C/c2ccc(O)c([N+](=O)[O-])c2)c(C)n1-c1ccc(F)cc1 75.7 µM
N#Cc1c(N2CCCCC2)nc(N)c2c(N)nc(SCC(=O)O)cc12 19 µM
O=C(Nc1nc(-c2ccco2)c(-c2ccco2)s1)c1ccco1 26.9 µM
Cc1ccc(N=C2NC(=O)/C(=C/C=C/c3ccco3)S2)cc1C 53.6 µM
Nc1ccc2nc3c(=O)[nH]c(=S)[nH]c3nc2c1 19 µM
NC1=CC(=O)C(=O)c2cccnc21 26.9 µM
COC(=O)c1ccc(COc2ccc(/C=C/C(=O)c3ccc(OC)c(CSCC(=O)O)c3)cc2OC)cc1 60.1 µM
O=c1ccc2c(-c3ccccc3S(=O)(=O)O)c3ccc(O)c(O)c3oc-2c1O 1.07 µM
CCOc1ccc(NC(=O)c2ccc(NC(=O)COC(=O)c3ccc(NC(=O)CC#N)cc3)cc2)cc1 75.7 µM
COc1cccc(/C=N/Nc2ccc(S(=O)(=O)Nc3ccccc3C(=O)O)cc2[N+](=O)[O-])c1O 67.5 µM
CCC(C)Cn1c(O)cc2nn(-c3nc4ccccc4s3)c(=O)c-2c1C (configuration not stated) 75.7 µM
O=C(O)c1ccc2c(c1)C(=O)N(c1ccc(/C=C/C(=O)c3ccccc3)cc1)C2=O 33.8 µM
